Common to all, as to experiment: PBM; 200 nM protein, PBS
Common to all, as to settings: dsDNA, one strand shown

The target of test [1] is HOXA2 (Homo sapiens, UniProt O43364 129-215, R185T).
Test [2] has as its target HOXA2 (Homo sapiens, UniProt O43364 129-215, R185K).
In test [3] the target is HOXA2 (Homo sapiens, UniProt O43364 129-215, Y150S).
Test [4] deals with HOXA2 (Homo sapiens, UniProt O43364 129-215).
In test [5] the target is ALX1 (Homo sapiens, UniProt Q15699 118-204, L144R).
Test [6] has as its target CRX (Homo sapiens, UniProt O43186 26-111, R41L).
For test [7], the target named is VAX1 (Homo sapiens, UniProt Q5SQQ9 86-172, T142I).
VAX1 (Homo sapiens, UniProt Q5SQQ9 86-172, T142I), sequence (Q5SQQ9 86-172 T142I): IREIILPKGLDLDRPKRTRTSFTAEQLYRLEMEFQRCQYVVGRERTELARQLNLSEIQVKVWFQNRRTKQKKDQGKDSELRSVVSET
Test [8] has as its target VAX1 (Homo sapiens, UniProt Q5SQQ9 86-172).
The target in test [9] is VAX1 (Homo sapiens, UniProt Q5SQQ9 86-172, K157R).
VAX1 (Homo sapiens, UniProt Q5SQQ9 86-172, K157R), sequence (Q5SQQ9 86-172 K157R): as the sequence (Q5SQQ9 86-172 T142I) above, with I57T, K72R counted along it

Results on 24 sequences are retold here after paper PMC11006913.

HOXA2 (Homo sapiens, UniProt O43364 129-215, Y150S), sequence (O43364 129-215 Y150S): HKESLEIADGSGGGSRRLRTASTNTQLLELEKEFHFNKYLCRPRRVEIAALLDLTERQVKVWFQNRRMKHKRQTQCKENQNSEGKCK
HOXA2 (Homo sapiens, UniProt O43364 129-215), sequence (O43364 129-215): as the sequence (O43364 129-215 Y150S) above, with S22Y counted along it
HOXA2 (Homo sapiens, UniProt O43364 129-215, R185T), sequence (O43364 129-215 R185T): as the sequence (O43364 129-215 Y150S) above, with S22Y, R57T counted along it
HOXA2 (Homo sapiens, UniProt O43364 129-215, R185K), sequence (O43364 129-215 R185K): as the sequence (O43364 129-215 Y150S) above, with S22Y, R57K counted along it
CRX, sequence (O43186 26-111 R41L): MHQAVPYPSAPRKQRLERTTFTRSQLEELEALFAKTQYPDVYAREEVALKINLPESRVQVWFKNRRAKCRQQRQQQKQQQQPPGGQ
ALX1, sequence (Q15699 118-204 L144R): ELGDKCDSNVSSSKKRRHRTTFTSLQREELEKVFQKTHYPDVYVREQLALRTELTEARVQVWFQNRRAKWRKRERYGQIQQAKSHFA
VAX1 (Homo sapiens, UniProt Q5SQQ9 86-172), sequence (Q5SQQ9 86-172): as the sequence (Q5SQQ9 86-172 T142I) above, with I57T counted along it

On to ACACTAAT, for which the binding signal in test [1] was 11.5 upbm affinity estimate (log intensity, higher = more binding, comparable within an allelic series); in [2], 12.6 upbm affinity estimate (log intensity, higher = more binding, comparable within an allelic series); in [3], 10.9 upbm affinity estimate (log intensity, higher = more binding, comparable within an allelic series); in [4], 11.3 upbm affinity estimate (log intensity, higher = more binding, comparable within an allelic series).

In the case of CCCCCGTC, the binding signal in test [1] was 7.31 upbm affinity estimate (log intensity, higher = more binding, comparable within an allelic series); in [2], 10.2 upbm affinity estimate (log intensity, higher = more binding, comparable within an allelic series); in test [3] it was 10.3 upbm affinity estimate (log intensity, higher = more binding, comparable within an allelic series); in test [4], 7.2 upbm affinity estimate (log intensity, higher = more binding, comparable within an allelic series).

With CTACATTA, the binding signal was 10.6 upbm affinity estimate (log intensity, higher = more binding, comparable within an allelic series) in test [1]; 12.2 upbm affinity estimate (log intensity, higher = more binding, comparable within an allelic series) in test [2]; 10.8 upbm affinity estimate (log intensity, higher = more binding, comparable within an allelic series) in [3]; 10.8 upbm affinity estimate (log intensity, higher = more binding, comparable within an allelic series) in test [4].

For GGAGGCGA, the binding signal is 7.15 upbm affinity estimate (log intensity, higher = more binding, comparable within an allelic series) in test [1]; 10.6 upbm affinity estimate (log intensity, higher = more binding, comparable within an allelic series) in test [2]; 10.4 upbm affinity estimate (log intensity, higher = more binding, comparable within an allelic series) in [3]; 7.38 upbm affinity estimate (log intensity, higher = more binding, comparable within an allelic series) in [4].

AATTGCTC: the binding signal in test [1] is 10.4 upbm affinity estimate (log intensity, higher = more binding, comparable within an allelic series); in [2], 12 upbm affinity estimate (log intensity, higher = more binding, comparable within an allelic series); in test [3] it was 10.6 upbm affinity estimate (log intensity, higher = more binding, comparable within an allelic series); in test [4], 10.2 upbm affinity estimate (log intensity, higher = more binding, comparable within an allelic series).

Turning to AAGGCCCC, the binding signal in [1] was 7.25 upbm affinity estimate (log intensity, higher = more binding, comparable within an allelic series); in test [2] it was 10.3 upbm affinity estimate (log intensity, higher = more binding, comparable within an allelic series); in [3] it was 10.3 upbm affinity estimate (log intensity, higher = more binding, comparable within an allelic series); in test [4], 7.19 upbm affinity estimate (log intensity, higher = more binding, comparable within an allelic series).

In the case of GGATATTA, the binding signal in [1] is 10.4 upbm affinity estimate (log intensity, higher = more binding, comparable within an allelic series); in [2], 12 upbm affinity estimate (log intensity, higher = more binding, comparable within an allelic series); in [3] it was 10.8 upbm affinity estimate (log intensity, higher = more binding, comparable within an allelic series); in [4] it was 10.6 upbm affinity estimate (log intensity, higher = more binding, comparable within an allelic series).

Take CATTATGG: the binding signal in test [1] is 10.5 upbm affinity estimate (log intensity, higher = more binding, comparable within an allelic series); in test [2], 12.3 upbm affinity estimate (log intensity, higher = more binding, comparable within an allelic series); in test [3], 10.7 upbm affinity estimate (log intensity, higher = more binding, comparable within an allelic series); in test [4], 10.9 upbm affinity estimate (log intensity, higher = more binding, comparable within an allelic series).

For the sequence CCCCCCCG, the binding signal was 6.93 upbm affinity estimate (log intensity, higher = more binding, comparable within an allelic series) in test [1]; 9.85 upbm affinity estimate (log intensity, higher = more binding, comparable within an allelic series) in test [2]; 10.2 upbm affinity estimate (log intensity, higher = more binding, comparable within an allelic series) in test [3]; 7.13 upbm affinity estimate (log intensity, higher = more binding, comparable within an allelic series) in test [4].

As for CGATTACA, the binding signal was 10.3 upbm affinity estimate (log intensity, higher = more binding, comparable within an allelic series) in test [1]; 12 upbm affinity estimate (log intensity, higher = more binding, comparable within an allelic series) in test [2]; 10.7 upbm affinity estimate (log intensity, higher = more binding, comparable within an allelic series) in test [3]; 9.9 upbm affinity estimate (log intensity, higher = more binding, comparable within an allelic series) in test [4].

For GGTAACGA, the binding signal was 9.98 upbm affinity estimate (log intensity, higher = more binding, comparable within an allelic series) in test [1]; 12.2 upbm affinity estimate (log intensity, higher = more binding, comparable within an allelic series) in test [2]; 10.8 upbm affinity estimate (log intensity, higher = more binding, comparable within an allelic series) in test [3]; 10 upbm affinity estimate (log intensity, higher = more binding, comparable within an allelic series) in [4].

For the sequence CTGATTAA, the binding signal in test [1] was 11.9 upbm affinity estimate (log intensity, higher = more binding, comparable within an allelic series); in [2], 12.9 upbm affinity estimate (log intensity, higher = more binding, comparable within an allelic series); in test [5], 11.1 upbm affinity estimate (log intensity, higher = more binding, comparable within an allelic series); in test [3], 10.8 upbm affinity estimate (log intensity, higher = more binding, comparable within an allelic series); in [4], 11.5 upbm affinity estimate (log intensity, higher = more binding, comparable within an allelic series).

Regarding CCCCCTCC, the binding signal is 6.95 upbm affinity estimate (log intensity, higher = more binding, comparable within an allelic series) in test [1]; 9.98 upbm affinity estimate (log intensity, higher = more binding, comparable within an allelic series) in test [2]; 10.1 upbm affinity estimate (log intensity, higher = more binding, comparable within an allelic series) in test [3]; 6.89 upbm affinity estimate (log intensity, higher = more binding, comparable within an allelic series) in test [4].

On to ACTAATGC, for which the binding signal in test [1] was 10.2 upbm affinity estimate (log intensity, higher = more binding, comparable within an allelic series); in [2], 12.2 upbm affinity estimate (log intensity, higher = more binding, comparable within an allelic series); in [3], 10.7 upbm affinity estimate (log intensity, higher = more binding, comparable within an allelic series); in [6], 10.1 upbm affinity estimate (log intensity, higher = more binding, comparable within an allelic series); in test [4], 10.5 upbm affinity estimate (log intensity, higher = more binding, comparable within an allelic series).

In the case of CCCCCACC, the binding signal in test [1] was 6.87 upbm affinity estimate (log intensity, higher = more binding, comparable within an allelic series); in test [2], 9.85 upbm affinity estimate (log intensity, higher = more binding, comparable within an allelic series); in test [3] it was 10.3 upbm affinity estimate (log intensity, higher = more binding, comparable within an allelic series); in test [4] it was 6.86 upbm affinity estimate (log intensity, higher = more binding, comparable within an allelic series).

On to TACTTTAA, for which the binding signal in test [1] is 9.67 upbm affinity estimate (log intensity, higher = more binding, comparable within an allelic series); in test [2] it was 11.6 upbm affinity estimate (log intensity, higher = more binding, comparable within an allelic series); in test [3], 10.8 upbm affinity estimate (log intensity, higher = more binding, comparable within an allelic series); in test [4], 9.6 upbm affinity estimate (log intensity, higher = more binding, comparable within an allelic series).

For the sequence AGAATTAT, the binding signal in test [1] was 9.79 upbm affinity estimate (log intensity, higher = more binding, comparable within an allelic series); in test [2], 11.6 upbm affinity estimate (log intensity, higher = more binding, comparable within an allelic series); in test [3], 10.7 upbm affinity estimate (log intensity, higher = more binding, comparable within an allelic series); in test [4] it was 9.68 upbm affinity estimate (log intensity, higher = more binding, comparable within an allelic series).

In the case of AGAGCCCC, the binding signal was 7.28 upbm affinity estimate (log intensity, higher = more binding, comparable within an allelic series) in [1]; 10.2 upbm affinity estimate (log intensity, higher = more binding, comparable within an allelic series) in test [2]; 10.3 upbm affinity estimate (log intensity, higher = more binding, comparable within an allelic series) in [3]; 7.25 upbm affinity estimate (log intensity, higher = more binding, comparable within an allelic series) in test [4].

On to GTAATGAC, for which the binding signal is 12 upbm affinity estimate (log intensity, higher = more binding, comparable within an allelic series) in test [1]; 13.1 upbm affinity estimate (log intensity, higher = more binding, comparable within an allelic series) in test [2]; 12.3 upbm affinity estimate (log intensity, higher = more binding, comparable within an allelic series) in test [7]; 10.8 upbm affinity estimate (log intensity, higher = more binding, comparable within an allelic series) in test [3]; 12.1 upbm affinity estimate (log intensity, higher = more binding, comparable within an allelic series) in test [4].

In the case of ACCTCGCC, the binding signal in test [1] was 7.06 upbm affinity estimate (log intensity, higher = more binding, comparable within an allelic series); in test [2] it was 10.2 upbm affinity estimate (log intensity, higher = more binding, comparable within an allelic series); in [3], 10.4 upbm affinity estimate (log intensity, higher = more binding, comparable within an allelic series); in test [4] it was 6.93 upbm affinity estimate (log intensity, higher = more binding, comparable within an allelic series).

For CTACGCCC, the binding signal in test [1] was 7.29 upbm affinity estimate (log intensity, higher = more binding, comparable within an allelic series); in [2], 10.3 upbm affinity estimate (log intensity, higher = more binding, comparable within an allelic series); in test [3], 10.5 upbm affinity estimate (log intensity, higher = more binding, comparable within an allelic series); in test [4], 7.38 upbm affinity estimate (log intensity, higher = more binding, comparable within an allelic series).

On to CTCATTAC, for which the binding signal in [1] was 12.5 upbm affinity estimate (log intensity, higher = more binding, comparable within an allelic series); in test [2] it was 13.2 upbm affinity estimate (log intensity, higher = more binding, comparable within an allelic series); in [8], 13 upbm affinity estimate (log intensity, higher = more binding, comparable within an allelic series); in test [7], 12.7 upbm affinity estimate (log intensity, higher = more binding, comparable within an allelic series); in [3], 10.8 upbm affinity estimate (log intensity, higher = more binding, comparable within an allelic series); in test [4], 12.3 upbm affinity estimate (log intensity, higher = more binding, comparable within an allelic series). Moreover, the binding signal in test [9] is 12.8 upbm affinity estimate (log intensity, higher = more binding, comparable within an allelic series).

As for CAGTTAAG, the binding signal is 9.01 upbm affinity estimate (log intensity, higher = more binding, comparable within an allelic series) in test [1]; 11.5 upbm affinity estimate (log intensity, higher = more binding, comparable within an allelic series) in [2]; 8.89 upbm affinity estimate (log intensity, higher = more binding, comparable within an allelic series) in test [4].

Take GAGCCCGC: the binding signal in test [1] was 7.09 upbm affinity estimate (log intensity, higher = more binding, comparable within an allelic series); in test [2] it was 10.2 upbm affinity estimate (log intensity, higher = more binding, comparable within an allelic series); in [3] it was 10.4 upbm affinity estimate (log intensity, higher = more binding, comparable within an allelic series); in [4] it was 7.5 upbm affinity estimate (log intensity, higher = more binding, comparable within an allelic series).
